A number with no mark means an inactive call. Records with an inconclusive call do not appear. Active and inactive are the calls of the source. The call rests on the fitted dose curve; in most records, active means well fitted curve in the direction sought with a large enough effect; inconclusive means small, poorly fitted or top-dose-only effect, or another doubt; inactive means no such curve, though single readings can be large; an effect the other way counts as inactive or inconclusive.
Each compound was assayed against Cytochrome P450 3A4 (Homo sapiens) (UniProt P08684) (assay: qHTS Assay for Inhibitors and Substrates of Cytochrome P450 3A4 (AID 884; further: nearly all actives have a fitted effect of over 50% in size; further: potency means the concentration at half of the fitted maximal effect; on activity change, negative = inhibition: on the % scale 0 is the no-effect control and ±100 the full control effect)). Conditions: recombinant CYP3A4, Luciferin-PPXE luminescence; series mostly up to 57.1 µM; activity change, negative = inhibition: at the top concentration.
Chain of Cytochrome P450 3A4 (Homo sapiens) (P08684 whole entry, looked up): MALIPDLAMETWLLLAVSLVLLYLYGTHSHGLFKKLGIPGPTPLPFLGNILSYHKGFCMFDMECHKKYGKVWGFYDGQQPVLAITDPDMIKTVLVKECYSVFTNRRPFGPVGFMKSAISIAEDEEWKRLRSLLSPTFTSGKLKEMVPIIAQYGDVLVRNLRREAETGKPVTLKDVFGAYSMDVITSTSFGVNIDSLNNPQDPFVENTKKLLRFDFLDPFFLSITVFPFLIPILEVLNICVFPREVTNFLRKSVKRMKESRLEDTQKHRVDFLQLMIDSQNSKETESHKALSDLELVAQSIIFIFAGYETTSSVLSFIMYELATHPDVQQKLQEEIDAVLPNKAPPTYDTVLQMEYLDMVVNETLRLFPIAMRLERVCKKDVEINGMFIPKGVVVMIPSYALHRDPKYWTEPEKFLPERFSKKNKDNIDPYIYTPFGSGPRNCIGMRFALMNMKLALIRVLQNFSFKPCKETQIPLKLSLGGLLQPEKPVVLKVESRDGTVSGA
Method in brief: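 Luminescent readout of luciferin produced by CYP3A4 (20 nM) dealkylation of Luciferin-PPXE, 25 uM (its KM). NADPH-driven reaction ran 60 min at RT after 10 min compound preincubation; data scaled to 57 uM ketoconazole as 100% inhibition.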
With CCCn1c(-c2ccc(F)cc2)nc2c(NCCCN3CCCCC3C)nc(C)nc21 (centres undefined) the Potency was 10 µM (active). With Cc1nc(NCc2ccccc2)c2nc(-c3ccccc3)n(CCN3CCCCC3)c2n1 the Potency was 2.51 µM (active). In the case of CCCCNc1nc(C)nc2c1nc(-c1ccccc1)n2C1CCN(Cc2ccccc2)C1 (centres undefined), the Potency is reported as 7.94 µM (active). For CCN(CC)CCCC(C)n1c(-c2ccccc2)nc2c(NCc3ccccc3)nc(C)nc21 (centres undefined), the Potency was 5.01 µM (active). CCN(CC)CCCC(C)n1c(-c2ccccc2)nc2c(NC3CCCCC3)nc(C)nc21 (centres undefined) was tested, and the Potency was 12.6 µM (active). For CCCn1c(-c2ccc(F)cc2)nc2c(NCCCCN(CC)CC)nc(C)nc21, the Potency was 10 µM (active). For COCCNc1nc(C)nc2c1nc(-c1ccccc1)n2C1CCN(Cc2ccccc2)C1 (centres undefined), the Potency was 12.6 µM (active). In the case of Cc1nc(NCc2ccccc2)c2nc(-c3ccccc3)n(CC(C)(C)CN(C)C)c2n1, the Potency is reported as 3.98 µM (active). For CCCn1c(-c2ccc(F)cc2)nc2c(N3CCN(Cc4nc(OC)cc(OC)n4)CC3)nc(C)nc21, the Potency was 3.98 µM (active). For CCCn1c(-c2ccc(F)cc2)nc2c(NCCCCN3CCCC3)nc(C)nc21, the Potency was 15.8 µM (active). With CCCn1c(C)nc2c(NCCN3CCCC3)nc(C)nc21 the “activity change, negative = inhibition” value was 113%. CCCn1c(-c2ccc(F)cc2)nc2c(NC(C)CCCN(CC)CC)nc(C)nc21 (centres undefined) was tested, and the Potency was 10 µM (active). For CCN(CC)CCCCn1c(-c2ccccc2)nc2c(NCc3ccccc3)nc(C)nc21, the Potency was 7.94 µM (active).

These compounds were tested against Cytochrome P450 3A4 (Homo sapiens) (UniProt P08684) (assay: qHTS Assay for Activators of Cytochrome P450 3A4 (AID 885; further: nearly all actives have a fitted effect of over 65% in size)). Conditions: recombinant CYP3A4, Luciferin-PPXE luminescence, 60 min; series mostly up to 57.1 µM; activity change, positive = activation: at the top concentration.
Method in brief: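 Luminescent readout of luciferin formed from 25 uM Luciferin-PPXE (KM level) by 20 nM CYP3A4 in 200 mM KPO4, with 60 min NADPH-driven reaction at room temperature after 10 min compound exposure. Ketoconazole (57 uM) defined 100% inhibition.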
CCCn1c(-c2ccc(F)cc2)nc2c(NCCCN3CCCCC3C)nc(C)nc21 (centres undefined) was tested, and the “activity change, positive = activation” value was -74.2%. CCCn1c(C)nc2c(NCc3ccccc3)nc(C)nc21 was tested, and the “activity change, positive = activation” value was -37.6%. For Cc1nc(N2CCOCC2)c2nc(-c3ccccc3)n(CCN3CCCC3)c2n1, the “activity change, positive = activation” value was -38.2%. In the case of CCN(CC)CCCn1c(-c2ccccc2)nc2c(NCc3ccccc3)nc(C)nc21, the “activity change, positive = activation” value is reported as -57.5%. For CCN(CC)CCCC(C)n1c(-c2ccccc2)nc2c(NCCOC)nc(C)nc21 (centres undefined), the “activity change, positive = activation” value was -47.1%. For CCCCNc1nc(C)nc2c1nc(-c1ccccc1)n2CC1CCN(C)CC1, the “activity change, positive = activation” value was -42.9%. CCCn1c(-c2ccc(F)cc2)nc2c(NCCN3CCCCC3)nc(C)nc21 was tested, and the “activity change, positive = activation” value was -59.7%. With CCCn1c(-c2ccc(F)cc2)nc2c(NCCCCN(C)C)nc(C)nc21 the “activity change, positive = activation” value was -48.6%. CCCCNc1nc(C)nc2c1nc(-c1ccccc1)n2CCCCN(CC)CC was tested, and the “activity change, positive = activation” value was -58.5%. With Cc1nc(NCc2ccccc2)c2nc(-c3ccccc3)n(CCN3CCCCC3)c2n1 the “activity change, positive = activation” value was -121%. With CCN(CC)CCCCn1c(-c2ccccc2)nc2c(N3CCOCC3)nc(C)nc21 the “activity change, positive = activation” value was -35.2%. In the case of Cc1nc(N2CCOCC2)c2nc(-c3ccccc3)n(C(C)CN(C)C)c2n1 (centres undefined), the “activity change, positive = activation” value is reported as -43.3%. In the case of CCCn1c(C)nc2c(NCCCCN(CC)CC)nc(C)nc21, the “activity change, positive = activation” value is reported as -43.5%. In the case of CCCCNc1nc(C)nc2c1nc(-c1ccccc1)n2CCCN(C)C, the “activity change, positive = activation” value is reported as -44.3%. Cc1nc(N2CCOCC2)c2nc(-c3ccccc3)n(CC(C)(C)CN(C)C)c2n1 was tested, and the “activity change, positive = activation” value was -52.2%. With CCCCNc1nc(C)nc2c1nc(-c1ccccc1)n2C1CCN(Cc2ccccc2)C1 (centres undefined) the “activity change, positive = activation” value was -99.2%. In the case of CCCn1c(C)nc2c(NC3CCN(Cc4ccccc4)C3)nc(C)nc21 (centres undefined), the “activity change, positive = activation” value is reported as -52.1%. In the case of CCN(CC)CCCC(C)n1c(-c2ccccc2)nc2c(NCc3ccccc3)nc(C)nc21 (centres undefined), the “activity change, positive = activation” value is reported as -87.3%. For CCN(CC)CCCC(C)n1c(-c2ccccc2)nc2c(NC3CCCCC3)nc(C)nc21 (centres undefined), the “activity change, positive = activation” value was -82.9%. In the case of CCCn1c(-c2ccc(F)cc2)nc2c(NCCCCN(CC)CC)nc(C)nc21, the “activity change, positive = activation” value is reported as -62.4%. CCCn1c(-c2ccc(F)cc2)nc2c(NC(C)CN(C)C)nc(C)nc21 (centres undefined) was tested, and the “activity change, positive = activation” value was -45.2%. With CCN(CC)CCCn1c(-c2ccccc2)nc2c(N(CCOC)CCOC)nc(C)nc21 the “activity change, positive = activation” value was -49.2%. With Cc1nc(NC2CCCCC2)c2nc(-c3ccccc3)n(CCN(C)C)c2n1 the “activity change, positive = activation” value was -40.8%. With CCN(CC)CCn1c(-c2ccccc2)nc2c(NC3CCCCC3)nc(C)nc21 the “activity change, positive = activation” value was -53.4%. For CCCn1c(-c2ccc(F)cc2)nc2c(NCC3CCCN3CC)nc(C)nc21 (centres undefined), the “activity change, positive = activation” value was -56%. In the case of COCCNc1nc(C)nc2c1nc(-c1ccccc1)n2C1CCN(Cc2ccccc2)C1 (centres undefined), the “activity change, positive = activation” value is reported as -66.3%. In the case of CCN(CC)CCn1c(-c2ccccc2)nc2c(NCCOC)nc(C)nc21, the “activity change, positive = activation” value is reported as -44.7%. For Cc1nc(NCc2ccccc2)c2nc(-c3ccccc3)n(CC(C)(C)CN(C)C)c2n1, the “activity change, positive = activation” value was -84.1%. In the case of Cc1nc(Nc2ccccc2)c2nc(-c3ccccc3)n(CCCN3CCCCC3C)c2n1 (centres undefined), the “activity change, positive = activation” value is reported as -59.6%. For CCCn1c(-c2ccc(F)cc2)nc2c(N3CCN(Cc4nc(OC)cc(OC)n4)CC3)nc(C)nc21, the “activity change, positive = activation” value was -99.3%. CCCn1c(C)nc2c(N3CCOCC3)nc(C)nc21 was tested, and the “activity change, positive = activation” value was -30.7%.
